Activity calls are given as the source filed them. How the source made its calls: active means hit-call score of the fitted dose curve at least 0.9, where 1 is the maximum; inactive means score below 0.9.
molecular target: CCAAT/enhancer-binding protein beta (Homo sapiens) (UniProt P17676); assay: ATG_C_EBP_CIS: Attagene CIS-FACTORIAL HepG2 Assay for human CCAAT/Enhancer Binding Protein (C/EBP) beta (AID 2282927); details: HepG2 Attagene cis-factorial transcription factor reporter; actives raise or lower the signal
Sequence (P17676 whole entry, looked up): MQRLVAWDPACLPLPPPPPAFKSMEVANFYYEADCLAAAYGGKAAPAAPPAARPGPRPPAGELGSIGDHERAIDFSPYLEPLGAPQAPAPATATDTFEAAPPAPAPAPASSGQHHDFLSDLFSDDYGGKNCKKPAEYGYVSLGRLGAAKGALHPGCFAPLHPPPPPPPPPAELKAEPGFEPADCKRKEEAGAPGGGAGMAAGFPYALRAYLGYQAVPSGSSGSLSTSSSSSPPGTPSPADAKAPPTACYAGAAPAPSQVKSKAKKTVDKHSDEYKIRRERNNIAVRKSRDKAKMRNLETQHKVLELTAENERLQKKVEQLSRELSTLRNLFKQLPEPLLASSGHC
Description: ATG_CIS is a cell-based, multiplexed-readout assay that uses HepG2, a human liver cell line, with measurements taken at 24 hours after chemical dosing in a 24-well plate.ATG_C_EBP_CIS is one of 52 assay component(s) measured or calculated from the ATG_CIS assay. It is designed to make measurements of mRNA induction, a form of inducible reporter, as detected with fluorescence intensity signals by Reverse transcription polymerase chain reaction (RT-PCR) and Capillary electrophoresis technology.Data from the assay component ATG_C_EBP_CIS was analyzed into 1 assay endpoint. This assay endpoint, ATG_C_EBP_CIS, was analyzed with bidirectional fitting relative to DMSO as the negative control and baseline of activity. Using a type of inducible reporter, measures of mRNA for gain or loss-of-signal activity can be used to understand the reporter gene at the transcription factor-level as they relate to the gene CEBPB. Furthermore, this assay endpoint can be referred to as a primary readout, because this assay has produced multiple assay endpoints where this one serves a reporter gene function. To generalize the intended target to other relatable targets, this assay endpoint is annotated to the dna binding intended target family, where the subfamily is basic leucine zipper.
Human liver HepG2 cells are transiently transfected with multiple reporter transcription units (MRTUs) in 6-well plates using FuGene 6 reagent (Roche; 3 ml FuGene/1 mg DNA). The MRTU constructs are regulated by a cis-regulating element (promoter). […] A major difference between the CIS and TRANS system is that in CIS activities of endogenous TFs are measured, whereas the TRANS assay evaluates changes in activities of exogenous, chimeric NR-Gal4 proteins. […] At the end of 24 hour incubation, total RNA was isolated using TriZol reagent (Invitrogen). The isolated RNA is then reverse-transcribed using oligo(dT) primer and Mo-MLV reverse transcriptase (Invitrogen) with DNAse I (Ambion) treatment for 30 min. The one-tenth of the produced cDNA was amplified by PCR using Taq DNA polymerase (Invitrogen) and two reporter sequence-specific primers. The PCR products were fluorescently labeled by primer extension with 6-arboxyfluorescein (6-FAM) 5'-labeled reporter sequence-specific primer (2 min at 95 C, 20 s at 68 C and 10 min at 72 C) and these products were digested with 5U of HpaI (New England Biolabs) for 2h at 37 C. The fragments were purified using Qiaquick PCR columns (Qiagen), analyzed on an ABI 3130xL genetic analyzer (Applied Biosystems) with peak positions identified by using a set of X-rhodamine (ROX)-labeled MapMarker1000 molecular weight standards (BioVentures). The raw capillary electrophoresis data was processed using Attagraph software (Attagene).

AC50, active:
CC(C)(c1cc(Br)c(OCCO)c(Br)c1)c1cc(Br)c(OCCO)c(Br)c1 45.3 µM

outcome, inactive:
N=c1ccn2c(n1)O[C@H]1[C@H](O)[C@@H](CO)O[C@H]12
OCCN(CCO)c1ccccc1
C=CCOCC(O)CCl (stereo not given)
C1=CCCC1
C=CC(=O)NC(C)(C)CS(=O)(=O)O
O=Nc1ccc(O)cc1
Cc1cc(C)c(C)cc1C
CC(C)(C)C1CCCCC1=O (stereo not given)
CC(C)c1ccc(C#N)cc1
CN1C(=O)N(C)C(O)C1O (stereo not given)
CCCCCCCCCCCCCOP(=O)(O)O
CCC(Cc1ccccc1)(C(=O)c1ccc(N2CCOCC2)cc1)N(C)C (stereo not given)
COc1ccc2nc(N)sc2c1
c1cc(C(c2ccc(OCC3CO3)cc2)C(c2ccc(OCC3CO3)cc2)c2ccc(OCC3CO3)cc2)ccc1OCC1CO1 (stereo not given)
CC(C)(C)c1ccc(-c2ccc(C(C)(C)C)cc2)cc1
CCOC(=O)Cc1cccc2ccccc12
OC1CCCCCCCCCCC1
CC=CC(F)(F)C(F)(F)C(F)(F)F
CC(=O)OCC(=O)[C@@]12N=C(C)O[C@@H]1C[C@H]1[C@@H]3CCC4=CC(=O)C=C[C@]4(C)[C@H]3[C@@H](O)C[C@@]12C
COCC(C)N (stereo not given)
Cc1ccc(OC(=O)CC(C)C)cc1
O=S(=O)(Oc1ccc(Cl)cc1Cl)c1ccccc1
O=C(C=Cc1ccccc1)OCc1ccccc1
C=COCCCC
CCN(CC#N)c1cccc(C)c1
Cc1cc(C)c(C)c(O)c1
Cc1ccc(C(C)c2ccc(C)c(C)c2)cc1C
CC(=O)C=CC1C(C)=CCC(C)C1(C)C (stereo not given)
CC(C)(Oc1ccc(C2CC2(Cl)Cl)cc1)C(=O)O (stereo not given)
CCCNC(=O)NS(=O)(=O)c1ccc(Cl)cc1
CCCCCc1ccc(Cl)cc1
C=C(C)c1cccc(C(C)(C)N=C=O)c1
OC1CCCC1
O=C1OC(=O)c2cc(Oc3ccc4c(c3)C(=O)OC4=O)ccc21
CC(C)c1ccc2c(c1)CC[C@H]1[C@](C)(CN)CCC[C@]21C
C[C@]12C=CC(=O)C=C1CC[C@@H]1[C@@H]2[C@@H](O)C[C@@]2(C)[C@H]1CC[C@]2(O)C(=O)CO
CC=C1CC2C=CC1C2 (stereo not given)
COc1c2ccoc2cc2oc(=O)ccc12
O=S(=O)(O)c1ccccc1C=Cc1ccc(-c2ccc(C=Cc3ccccc3S(=O)(=O)O)cc2)cc1
